These results are taken from ChEMBL document CHEMBL2218924, “A broad activity screen in support of a chemogenomic map for kinase signalling research and drug discovery” (Biochem J, 2013).

The residual activity is the signal under treatment as a percentage of the control signal.

In assay [1] the target is T1, Ephrin type-A receptor 3 (Homo sapiens) (UniProt P29320).
T1 sequence (whole entry): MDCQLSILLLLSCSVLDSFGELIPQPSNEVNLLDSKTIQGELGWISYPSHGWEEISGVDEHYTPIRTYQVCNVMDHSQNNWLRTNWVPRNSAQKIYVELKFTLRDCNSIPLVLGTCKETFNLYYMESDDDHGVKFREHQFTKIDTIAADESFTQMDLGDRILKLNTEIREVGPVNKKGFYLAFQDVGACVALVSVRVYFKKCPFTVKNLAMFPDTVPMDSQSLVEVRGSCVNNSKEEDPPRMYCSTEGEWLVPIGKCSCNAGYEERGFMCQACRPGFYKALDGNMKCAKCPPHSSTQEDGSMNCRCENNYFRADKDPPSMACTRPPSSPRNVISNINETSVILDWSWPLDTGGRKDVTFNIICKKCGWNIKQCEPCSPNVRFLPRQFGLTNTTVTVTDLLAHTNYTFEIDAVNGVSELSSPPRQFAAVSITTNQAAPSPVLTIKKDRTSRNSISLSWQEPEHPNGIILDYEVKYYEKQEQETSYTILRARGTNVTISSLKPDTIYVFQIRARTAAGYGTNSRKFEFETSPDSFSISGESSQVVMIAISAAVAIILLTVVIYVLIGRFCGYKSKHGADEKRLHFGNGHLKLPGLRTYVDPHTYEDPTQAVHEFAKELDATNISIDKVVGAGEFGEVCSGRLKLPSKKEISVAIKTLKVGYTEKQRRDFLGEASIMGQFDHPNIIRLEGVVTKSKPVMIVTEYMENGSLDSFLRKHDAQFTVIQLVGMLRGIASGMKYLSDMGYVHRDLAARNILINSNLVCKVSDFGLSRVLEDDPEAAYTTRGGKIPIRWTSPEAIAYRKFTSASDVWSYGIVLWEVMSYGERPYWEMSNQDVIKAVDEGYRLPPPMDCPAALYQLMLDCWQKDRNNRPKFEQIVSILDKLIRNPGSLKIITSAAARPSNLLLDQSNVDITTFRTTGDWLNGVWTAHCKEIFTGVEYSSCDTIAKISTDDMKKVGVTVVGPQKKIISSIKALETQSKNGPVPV
The following applies: at 10 µM.

Assay [2] deals with Ephrin type-A receptor 4 (Homo sapiens) (UniProt P54764). The conditions noted are these: at 1 µM.
Ephrin type-A receptor 4 (Homo sapiens), sequence (P54764 whole entry): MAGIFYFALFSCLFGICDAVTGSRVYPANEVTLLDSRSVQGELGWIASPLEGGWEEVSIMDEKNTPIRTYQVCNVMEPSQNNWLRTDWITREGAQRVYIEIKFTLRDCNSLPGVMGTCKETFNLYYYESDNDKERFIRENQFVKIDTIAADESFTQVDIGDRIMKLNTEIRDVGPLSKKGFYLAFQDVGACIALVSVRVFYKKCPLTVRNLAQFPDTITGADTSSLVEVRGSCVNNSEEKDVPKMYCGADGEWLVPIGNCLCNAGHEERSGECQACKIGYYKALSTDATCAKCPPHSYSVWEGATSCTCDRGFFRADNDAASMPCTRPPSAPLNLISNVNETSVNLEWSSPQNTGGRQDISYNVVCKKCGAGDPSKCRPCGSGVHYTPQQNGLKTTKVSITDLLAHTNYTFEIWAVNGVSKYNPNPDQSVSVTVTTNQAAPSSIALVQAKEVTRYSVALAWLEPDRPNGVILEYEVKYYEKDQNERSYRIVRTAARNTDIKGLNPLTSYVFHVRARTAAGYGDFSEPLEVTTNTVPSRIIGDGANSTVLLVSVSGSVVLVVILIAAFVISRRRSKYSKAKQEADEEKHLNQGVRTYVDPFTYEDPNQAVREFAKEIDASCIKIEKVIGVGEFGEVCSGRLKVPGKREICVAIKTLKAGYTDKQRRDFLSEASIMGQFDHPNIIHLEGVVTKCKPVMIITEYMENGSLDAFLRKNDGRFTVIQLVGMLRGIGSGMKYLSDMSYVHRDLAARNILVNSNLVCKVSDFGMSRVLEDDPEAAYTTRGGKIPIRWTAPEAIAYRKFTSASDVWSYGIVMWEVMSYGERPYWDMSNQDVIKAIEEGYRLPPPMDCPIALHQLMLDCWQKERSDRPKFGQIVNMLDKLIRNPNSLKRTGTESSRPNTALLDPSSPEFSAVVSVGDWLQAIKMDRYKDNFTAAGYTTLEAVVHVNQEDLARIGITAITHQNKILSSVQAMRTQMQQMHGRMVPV
Assay [3] has the same target. The following applies: at 10 µM.
Assay [4] addresses Ephrin type-A receptor 5 (Homo sapiens) (UniProt P54756). The following applies: at 1 µM.
Assay [5] shares this target. The conditions noted are these: at 10 µM.
Assay [6] deals with Ephrin type-A receptor 7 (Homo sapiens) (UniProt Q15375). The conditions noted are these: at 1 µM.
Ephrin type-A receptor 7 (Homo sapiens), sequence (Q15375 28-998 limits assumed): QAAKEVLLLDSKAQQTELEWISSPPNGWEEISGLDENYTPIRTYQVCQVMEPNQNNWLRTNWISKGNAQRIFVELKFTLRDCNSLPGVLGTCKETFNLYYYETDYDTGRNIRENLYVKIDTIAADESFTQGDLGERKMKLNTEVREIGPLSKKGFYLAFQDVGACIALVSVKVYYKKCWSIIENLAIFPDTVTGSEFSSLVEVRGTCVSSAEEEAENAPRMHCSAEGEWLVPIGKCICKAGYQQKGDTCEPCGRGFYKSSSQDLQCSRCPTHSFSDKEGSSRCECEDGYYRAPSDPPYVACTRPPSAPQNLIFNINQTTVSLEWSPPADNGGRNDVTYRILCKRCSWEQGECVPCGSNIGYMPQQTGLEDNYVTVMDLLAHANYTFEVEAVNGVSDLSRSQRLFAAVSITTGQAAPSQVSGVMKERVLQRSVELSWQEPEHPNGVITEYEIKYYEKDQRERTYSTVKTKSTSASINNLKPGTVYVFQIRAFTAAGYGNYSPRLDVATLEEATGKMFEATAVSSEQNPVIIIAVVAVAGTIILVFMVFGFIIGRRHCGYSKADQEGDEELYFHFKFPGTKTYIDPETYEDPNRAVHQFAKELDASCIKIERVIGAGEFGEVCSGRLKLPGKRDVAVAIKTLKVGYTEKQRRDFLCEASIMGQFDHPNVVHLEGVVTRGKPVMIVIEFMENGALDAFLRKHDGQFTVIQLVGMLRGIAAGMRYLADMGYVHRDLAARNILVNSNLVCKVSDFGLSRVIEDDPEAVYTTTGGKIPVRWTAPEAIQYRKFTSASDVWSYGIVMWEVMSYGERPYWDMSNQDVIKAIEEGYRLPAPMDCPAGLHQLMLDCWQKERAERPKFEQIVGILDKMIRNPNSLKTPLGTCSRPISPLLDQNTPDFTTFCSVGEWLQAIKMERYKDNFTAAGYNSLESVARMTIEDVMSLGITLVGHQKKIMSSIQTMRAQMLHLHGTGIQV
Assay [7] shares this target. The conditions noted are these: at 10 µM.
The target in assay [8] is T2, Ephrin type-A receptor 8 (Homo sapiens) (UniProt P29322).
T2 sequence (whole entry): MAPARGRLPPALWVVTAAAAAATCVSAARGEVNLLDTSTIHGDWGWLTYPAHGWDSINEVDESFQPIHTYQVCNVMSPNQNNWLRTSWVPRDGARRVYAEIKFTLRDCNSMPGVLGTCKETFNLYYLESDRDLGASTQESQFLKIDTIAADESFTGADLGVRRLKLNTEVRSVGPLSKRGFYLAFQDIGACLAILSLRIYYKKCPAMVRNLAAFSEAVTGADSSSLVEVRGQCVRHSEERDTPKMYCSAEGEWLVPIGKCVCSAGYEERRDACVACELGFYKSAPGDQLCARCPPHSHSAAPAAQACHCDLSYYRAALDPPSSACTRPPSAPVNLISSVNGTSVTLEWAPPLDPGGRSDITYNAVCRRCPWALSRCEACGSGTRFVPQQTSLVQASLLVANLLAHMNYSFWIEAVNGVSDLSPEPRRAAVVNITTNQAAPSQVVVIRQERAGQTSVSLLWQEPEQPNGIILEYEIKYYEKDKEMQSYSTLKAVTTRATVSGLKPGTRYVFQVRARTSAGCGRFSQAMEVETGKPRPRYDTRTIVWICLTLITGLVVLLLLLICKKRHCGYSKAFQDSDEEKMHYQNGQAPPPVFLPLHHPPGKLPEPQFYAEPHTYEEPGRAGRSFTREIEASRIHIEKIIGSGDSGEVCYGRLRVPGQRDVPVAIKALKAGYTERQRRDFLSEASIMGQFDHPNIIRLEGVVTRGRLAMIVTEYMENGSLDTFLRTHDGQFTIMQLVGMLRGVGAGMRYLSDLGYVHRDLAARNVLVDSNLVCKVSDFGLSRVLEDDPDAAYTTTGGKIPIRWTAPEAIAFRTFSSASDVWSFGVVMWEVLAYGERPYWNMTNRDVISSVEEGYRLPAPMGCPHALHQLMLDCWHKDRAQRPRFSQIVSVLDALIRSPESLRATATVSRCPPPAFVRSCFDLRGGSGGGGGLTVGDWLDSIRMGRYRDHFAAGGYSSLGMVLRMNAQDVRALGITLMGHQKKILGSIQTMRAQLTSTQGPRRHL
The following applies: at 1 µM.

Assay [9] deals with T2, Ephrin type-A receptor 8 (Homo sapiens). The conditions noted are these: at 10 µM.

Ephrin type-A receptor 5 (Homo sapiens), sequence (P54756 whole entry): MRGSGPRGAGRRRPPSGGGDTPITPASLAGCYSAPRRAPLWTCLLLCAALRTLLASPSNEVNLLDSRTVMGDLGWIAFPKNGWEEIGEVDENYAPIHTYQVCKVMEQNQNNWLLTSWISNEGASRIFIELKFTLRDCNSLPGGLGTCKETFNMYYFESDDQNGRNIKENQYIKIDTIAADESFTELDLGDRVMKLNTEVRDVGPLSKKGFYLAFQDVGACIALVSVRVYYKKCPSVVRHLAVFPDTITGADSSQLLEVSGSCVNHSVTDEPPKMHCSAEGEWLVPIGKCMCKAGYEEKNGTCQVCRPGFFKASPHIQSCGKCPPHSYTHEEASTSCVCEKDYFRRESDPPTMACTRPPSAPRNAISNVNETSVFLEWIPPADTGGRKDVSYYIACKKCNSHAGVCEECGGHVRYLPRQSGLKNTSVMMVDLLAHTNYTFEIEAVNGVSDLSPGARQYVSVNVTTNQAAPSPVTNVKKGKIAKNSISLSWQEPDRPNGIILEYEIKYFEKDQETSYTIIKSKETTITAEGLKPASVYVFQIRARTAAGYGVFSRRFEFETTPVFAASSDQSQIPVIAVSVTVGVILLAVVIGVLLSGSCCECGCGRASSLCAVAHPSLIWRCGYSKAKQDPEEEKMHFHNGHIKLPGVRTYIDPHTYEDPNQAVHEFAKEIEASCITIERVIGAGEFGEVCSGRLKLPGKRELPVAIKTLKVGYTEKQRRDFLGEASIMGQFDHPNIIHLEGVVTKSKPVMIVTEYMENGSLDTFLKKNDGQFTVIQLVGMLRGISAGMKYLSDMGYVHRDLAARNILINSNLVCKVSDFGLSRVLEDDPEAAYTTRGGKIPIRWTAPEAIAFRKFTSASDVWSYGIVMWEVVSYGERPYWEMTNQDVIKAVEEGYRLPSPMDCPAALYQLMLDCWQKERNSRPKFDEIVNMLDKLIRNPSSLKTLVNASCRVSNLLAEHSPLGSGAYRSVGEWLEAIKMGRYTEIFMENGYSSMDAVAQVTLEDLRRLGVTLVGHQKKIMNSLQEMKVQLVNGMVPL

Take `CC(C)n1cnc2/c(=N/c3cccc(Cl)c3)nc(NCCO)[nH]c21`: the residual activity in assay [1] was determined as 54%; in assay [2], 110%; in assay [3], 75%; in [4] it was 102%; in [5], 43%; in [6], 83%. Further, the values for the residual activity in assay [7], in [8] and in [9] were 43%, 97% and 77%, respectively.
